Experimental data as given in PubChem BioAssay (NCATS).
Calls of active or inactive are those of the source. No rule for the calls is given here.

Test: qHTS assay for small molecule activators of the human pregnane X receptor (PXR) signaling pathway (AID 720659)
Conditions: DPX-2 HepG2 CYP3A4-luciferase, 24 h; series mostly up to 92.3 µM

Row | Compound | outcome
1 | CC(C#N)CCC#N (stereo unspecified) | inactive
2 | Nc1cc(Cl)ccc1Cl | inactive
3 | Nc1cccc(Cl)c1 | inactive
4 | ClCc1ccccc1 | inactive
5 | CCC/C=N/O | inactive
6 | COc1c(C(C)(C)C)cc([N+](=O)[O-])c(C)c1[N+](=O)[O-] | inactive
7 | O=S(=O)(Cl)c1ccccc1 | inactive
8 | C=CCOCC1CO1 (stereo unspecified) | inactive
9 | c1ccoc1 | inactive
10 | Clc1ccccc1 | inactive
11 | ClC(Cl)(Cl)C(Cl)(Cl)Cl | inactive
12 | C/C=C/CC#N | inactive
13 | ClC(Cl)C(Cl)Cl | inactive
14 | C=CCCl | inactive
15 | Oc1c(Cl)cccc1Cl | inactive
16 | Brc1cccc(-c2ccccc2)c1 | inactive
17 | C=CCO | inactive
18 | Nn1cnnc1 | inactive

Row | Compound | outcome
19 | BrCCc1ccccc1 | inactive
20 | Cc1ccccc1[N+](=O)[O-] | inactive
21 | CCCCOC(=O)c1ccccc1N | inactive
22 | Clc1cc(Cl)c(Cl)c(Cl)c1 | inactive
23 | Cc1ccc(N)c(C)c1 | inactive
24 | C1CC2OC2CC1C1CO1 (stereo unspecified) | inactive
25 | CN(C)C(=O)Cl | inactive
26 | CC(=O)NNc1ccccc1 | inactive
27 | Cc1ccc(N=C=O)cc1N=C=O | inactive
28 | O=C(Cl)OCc1ccccc1 | inactive
29 | C=CC(=O)OC | inactive
30 | CCN(CC)N=O | inactive
31 | OCC(Cl)CCl (stereo unspecified) | inactive
32 | CC(C)CON=O | inactive
33 | CC[N+](=O)[O-] | inactive
34 | CC(C)(Cl)[N+](=O)[O-] | inactive
35 | CC(C)OC(=O)Cc1ccccc1 | inactive
36 | ClCC(Br)CBr (stereo unspecified) | inactive
